In experiment [1] the target is Aldehyde dehydrogenase, mitochondrial (Homo sapiens) (UniProt P05091). The experiment is described as follows: qHTS for Inhibitors of the Aldehyde Dehydrogenase Family (ALDH2) Primary screen (AID 2061308).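 Also: plate controls were vehicle for no effect and reference inhibitor for full effect; nearly all actives have a fitted effect of over 55% in size.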 A general note: In qHTS, concentration-response curves come from the screen itself.
In experiment [2] the target is Retinaldehyde dehydrogenase 3 (Homo sapiens) (UniProt P47895). As to the kind of experiment: qHTS for Inhibitors of the Aldehyde Dehydrogenase Family (ALDH1A3) Primary screen (AID 2061315).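 Also: plate controls were DMSO vehicle for no effect and reference inhibitor for full effect.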
Experiment [3] in a line: BET inhibitor-based combinations targeting novel dependencies in MECOM-rearranged (r) AML: SET-2 cell line (AID 2202231). Also: nearly all actives have a fitted effect of over 35% in size. Also: potency is read from the fitted curve at half-maximal effect.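 As to viability: plate controls were DMSO treated cells for no effect and wells without cells for full effect.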 The note with it: SET-2 AML cells viability, CellTiter-Glo luminescence, 48 h; viability: stronger effect = lower value, concentration not given here. An outline of the steps:
(§1)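 Each compound was tested at eleven concentrations on cells seeded at 500/well. After two days' incubation, ATP-based luminescence reported viability; responses relative to DMSO and blank wells yielded AUC and cell-line-centred Z-AUC.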

Experiment [4] in a line: BET inhibitor-based combinations targeting novel dependencies in MECOM-rearranged (r) AML: OCI-AML3 cell line (AID 2202232). Also: nearly all actives have a fitted effect of over 35% in size. Also: potency is read from the fitted curve at half-maximal effect. The note with it: Potency: OCI-AML3 viability. In outline:
as §1

Experiment [5] in a line: BET inhibitor-based combinations targeting novel dependencies in MECOM-rearranged (r) AML: MV-4-11 cell line (AID 2202233). Also: nearly all actives have a fitted effect of over 45% in size. Also: potency is read from the fitted curve at half-maximal effect. In outline: (§2)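 First, 500 cells per well were seeded; next, drugs were pinned as 11-point doses; then plates sat 48 hr in the incubator; finally CellTiter-Glo was added and luminescence read, with AUC and Z-AUC computed.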
The nature of experiment [6]: BET inhibitor-based combinations targeting novel dependencies in MECOM-rearranged (r) AML: HNT-34 cell line (AID 2202234). Also: nearly all actives have a fitted effect of over 35% in size. Also: potency is read from the fitted curve at half-maximal effect. An outline of the steps:
as §2

A short description of experiment [7]: BET inhibitor-based combinations targeting novel dependencies in MECOM-rearranged (r) AML: UCSD-AML1 cell line (AID 2202235). Also: nearly all actives have a fitted effect of over 40% in size. Also: potency is read from the fitted curve at half-maximal effect. An outline of the steps: as §2
Experiment [8] can be described thus: BET inhibitor-based combinations targeting novel dependencies in MECOM-rearranged (r) AML: AML-191 cell line (AID 2202236; also: nearly all actives have a fitted effect of over 35% in size; also: potency is read from the fitted curve at half-maximal effect). In outline:
as §1

The nature of experiment [9]: BET inhibitor-based combinations targeting novel dependencies in MECOM-rearranged (r) AML: AML-194 cell line (AID 2202237; also: nearly all actives have a fitted effect of over 40% in size; also: potency is read from the fitted curve at half-maximal effect). An outline of the steps:
as §1

Records with an inconclusive call do not appear. Values without a mark were called inactive. Calls of active or inactive are those of the source. Calls follow the shape of the dose curve; as a rule, active = well fitted curve in the direction sought with a large enough effect; inconclusive = small, poorly fitted or top-dose-only effect, or another doubt; inactive = no such curve, though single readings can be large; an effect the other way counts as inactive or inconclusive.

Broadly, the viability is the share of living cells, or the viability signal relative to a control.

With `c1nc(N2CCC(N3CCCC3)CC2)c2cc(-c3ccc4c(c3)OCO4)ccc2n1`, the Potency entry in experiment [1] and in [2] was “inactive” in each case.
As for `O=C(OCC#CCSc1nnc(-c2cccc3ccccc23)o1)c1ccc(F)cc1F`, the Potency entry in experiment [1] and in experiment [2] was “inactive” each time.
Take `Cc1cc2c(s1)c1cnn(Cc3ccccc3F)c(=O)c1n2Cc1ccccc1F`: the Potency result in [1] and in [2] was “inactive” each time.
Turning to `COc1cccc(C2c3c(ncn(-c4ccc(C#N)cc4)c3=N)Oc3ccc4ccccc4c32)c1` (configuration not stated), the Potency result in experiment [1] and in [2] was “inactive” throughout.
In the case of `COc1ccc(C2Nc3ccccc3C(=O)N2Cc2ccco2)cc1COc1c(C)cc(NC(C)=O)cc1C` (configuration not stated), the Potency result in [1] and in experiment [2] was “inactive” each time.
Regarding `CCN(CC)CCCn1c(-c2ccccc2)nc2c(NCc3ccccc3)nc(C)nc21`, the Potency entry in [1] and in experiment [2] was “inactive” each time.
For `Cc1ccc(NS(=O)(=O)c2cc3c(cc2NC(C)C)NC(=O)CC3)cc1C`, the Potency result in experiment [1] and in experiment [2] was “inactive” throughout.
As for `Nc1cccc(-c2ccc(NC(=O)c3cccs3)cn2)c1`, the Potency result in experiment [1] and in experiment [2] was “inactive” each time.
`COc1ccc(C(CC(=O)N2CC(C)CC(C)C2)c2c(O)cc(OC)cc2OC)cc1` (configuration not stated): the Potency result in experiment [1] and in experiment [2] was “inactive” each time.
As for `O=[S+]([O-])(c1cc2ccccc2o1)N1CCN([S+](=O)([O-])c2c(F)cccc2F)CC1`, the Potency entry in [1] and in experiment [2] was “inactive” throughout.
`O=C(Cc1nnc(-c2nc3ccccc3[nH]2)o1)Nc1cc(C(F)(F)F)ccc1Cl`: the Potency entry in [1] and in [2] was “inactive” throughout.
For `CC(=O)O[C@H]1C(=O)[C@@]2(C)[C@H]([C@H](OC(=O)c3ccccc3)[C@]3(O)C[C@H](OC(=O)[C@H](O)[C@@H](NC(=O)c4ccccc4)c4ccccc4)C(C)=C1C3(C)C)[C@]1(OC(C)=O)CO[C@@H]1C[C@@H]2O`, the Potency entry in experiment [1] and in [2] was “inactive” each time.
`CCOC(=O)c1ccc(-c2ccc3ncnc(NCc4csc(C)n4)c3c2)o1`: the Potency result in experiment [1] and in [2] was “inactive” in each case.
For the compound `O=[S+]([O-])(Nc1ccc(C2CCNCC2)cc1)c1ccc(NCc2ccc(Cl)cc2O)cc1`, the Potency entry in experiment [1] and in experiment [2] was “inactive” in each case.
`N[C@@H](Cc1ccccc1)C(=O)Nc1ccc(Cl)cc1C(=O)c1ccc[nH]1`: the Potency entry in [1] and in experiment [2] was “inactive” in each case.
Turning to `CC(=O)c1ccc(N2CCN(S(=O)(=O)c3ccc4c(c3)CCCC(=O)N4)CC2)cc1`, the Potency result in experiment [1] and in experiment [2] was “inactive” each time.
Regarding `Cc1cc2c(s1)c1cnn(Cc3cc(F)ccc3C)c(=O)c1n2C`, the Potency result in experiment [1] and in [2] was “inactive” throughout.
Turning to `COc1ccc(COc2ccc(-c3nc4ccccc4[nH]3)cc2)cc1OC`, the Potency result in experiment [1] and in experiment [2] was “inactive” each time.
For `CCC(C(=O)NC(=O)NC(C)=O)c1ccccc1` (configuration not stated), the Potency entry in experiment [1] and in experiment [2] was “inactive” in each case.
Regarding `COc1cc(F)c(S(=O)(=O)N2CCN(S(=O)(=O)c3cccc(NC(C)=O)c3)CC2)c(F)c1`, the Potency entry in experiment [1] and in experiment [2] was “inactive” throughout.
For the compound `CCOC(=O)c1ccc(-c2ccc3ncnc(N(C)Cc4sccc4C)c3c2)o1`, the Potency entry in experiment [1] and in experiment [2] was “inactive” in each case.
`Cn1nnnc1Sc1ncnc2scc(-c3ccsc3)c12`: the Potency entry in experiment [1] and in experiment [2] was “inactive” throughout.
For the compound `O=C1NS(=O)(=O)c2cscc21`, the Potency entry in experiment [1] and in experiment [2] was “inactive” throughout.
With `O=C1c2ccccc2C(=O)N1Cc1ccccn1`, the Potency result in [1] and in experiment [2] was “inactive” in each case.
Turning to `Cc1ccc(S(=O)(=O)Nc2cnccc2C(=O)Nc2nc(-c3ccc(Cl)c(Cl)c3)cs2)cc1`, the Potency entry in experiment [1] and in [2] was “inactive” in each case.
For `COc1ccc(C2=Nn3c(nnc3-c3cccc(OC)c3OC)SC2)cc1OC`, the Potency entry in experiment [1] and in experiment [2] was “inactive” in each case.
Take `CCCn1c(-c2ccc(F)cc2)nc2c(NCCCN(CCO)CCO)nc(C)nc21`: the Potency result in [1] and in experiment [2] was “inactive” throughout.
Turning to `CCOc1ccc(CCNC(=O)c2cc3sccc3n2C)cc1OCC`, the Potency result in [1] and in [2] was “inactive” in each case.
As to `Cn1nnnc1Sc1ncnc2scc(-c3cccc([N+](=O)[O-])c3)c12`, the Potency entry in experiment [1] and in experiment [2] was “inactive” throughout.
On to `CC(=O)Nc1sc2c(c1-c1nc3ccccc3s1)CCS(=O)(=O)C2`, for which the Potency result in experiment [1] and in experiment [2] was “inactive” throughout.
As for `FC(F)(F)c1cccc(CSc2nc3ncc(Br)cc3[nH]2)c1`, the Potency entry in experiment [1] and in experiment [2] was “inactive” in each case.
Turning to `Cc1ccc(NS(=O)(=O)c2cc3c(cc2F)NC(=O)CC3)cc1C`, the Potency entry in experiment [1] and in experiment [2] was “inactive” throughout.
For `O=S(=O)(c1ccc2c(c1)OCCO2)N1CCN(S(=O)(=O)c2ccccn2)CC1`, the Potency result in experiment [1] and in experiment [2] was “inactive” in each case.
Take `CN(C)S(=O)(=O)c1ccc(-c2nc(NCc3ccc(-c4ccnc(C(F)(F)F)c4)cc3)c3ccccc3n2)cc1`: the Potency result in [1] and in experiment [2] was “inactive” each time.
On to `Cc1nc(-c2cn3c(n2)-c2ccc(-c4cnn(C(C)(C)C(N)=O)c4)cc2OCC3)n(C(C)C)n1`, for which the Potency entry in experiment [1] and in experiment [2] was “inactive” each time. Further, the Potency is 23.5 µM (active) in [3]; 0.742 µM (active) in experiment [4]; 5.25 µM (active) in experiment [5]; 16.6 µM (active) in experiment [6]; 0.209 µM (active) in experiment [7].
Turning to `COc1ccccc1-c1cccc(-c2c(O)c3cc(C#N)c(Cl)cc3[nH]c2=O)c1`, the Potency entry in experiment [1], in experiment [2], in [4], in [5], in [6] and in experiment [7] was “inactive” throughout. The Potency entry in experiment [8] and in experiment [9] was “inactive” in each case. The viability in experiment [3] is 99.8%.
As for `O=C1Nc2nc(-c3c(O)cccc3OCC3CC3)cc([C@@H]3CCCNC3)c2CO1`, the Potency result in [1] and in experiment [2] was “inactive” throughout. In addition, the Potency is 20.9 µM (active) in experiment [3]; 16.6 µM (active) in experiment [4]; 5.9 µM (active) in [5]; 18.6 µM (active) in experiment [6]; 18.6 µM (active) in [8]; 18.6 µM (active) in experiment [9].

(Values after PubChem BioAssay (NCATS).)
